From PubChem BioAssay come the findings set out here.

In one test the target is Albumin (Bos taurus) (UniProt P02769). The test is described as follows: compounds binding labelled BSA control protein – biochemical, small-molecule microarray, Alexa647 label, 635/667 nm fluorescence, artefact control for SMM control protein annotation, profiling panel (AID 1118).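 Further: score merges 667 nm emission intensity and signal-to-noise per printed compound spot.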 To be noted: BSA-A647 binding, fluorescence 635 nm, higher = more signal.
Chain of Albumin (Bos taurus) (P02769 whole entry, looked up): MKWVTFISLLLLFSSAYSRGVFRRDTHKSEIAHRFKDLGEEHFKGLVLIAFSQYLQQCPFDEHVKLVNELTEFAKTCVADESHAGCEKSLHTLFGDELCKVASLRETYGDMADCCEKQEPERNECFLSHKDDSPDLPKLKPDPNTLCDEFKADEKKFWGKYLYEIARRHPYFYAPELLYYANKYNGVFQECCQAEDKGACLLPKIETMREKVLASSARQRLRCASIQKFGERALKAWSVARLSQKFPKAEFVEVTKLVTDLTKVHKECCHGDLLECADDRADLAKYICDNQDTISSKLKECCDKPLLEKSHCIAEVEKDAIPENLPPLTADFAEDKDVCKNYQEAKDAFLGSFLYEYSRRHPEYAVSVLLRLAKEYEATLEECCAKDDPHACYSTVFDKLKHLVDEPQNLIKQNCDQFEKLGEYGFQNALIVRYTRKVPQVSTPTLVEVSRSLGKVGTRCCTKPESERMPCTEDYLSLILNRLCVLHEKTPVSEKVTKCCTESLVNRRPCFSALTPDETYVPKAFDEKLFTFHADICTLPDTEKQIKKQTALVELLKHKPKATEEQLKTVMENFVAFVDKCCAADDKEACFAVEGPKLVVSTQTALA
The nature of test [1]: probe aXIP binding to arrayed compounds – biochemical, NeuroSMM set, 635/667 nm fluorescence, primary screen (AID 1119).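 Further: probe is the protein aXip251-270 applied at 1 µg/mL to compound-printed slides; binding of probe to printed compounds measured as 667 nm fluorescence plus signal to noise.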 The conditions noted are these: small-molecule microarray, higher = more signal, called active from +8 up or from −8 down.
The nature of test [2]: probe aNOTCH3 binding on compound microarray – biochemical, small-molecule microarray, 635/667 nm fluorescence, primary screen (AID 1120).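 Further: probe is a biotin-tagged antibody raised against NOTCH3 rather than NOTCH3 protein; score merges spot fluorescence near 667 nm with spot signal to noise.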 The conditions noted are these: higher = more signal.
Test [3] is described as follows: probe aNOTCH2 binding on compound microarray – biochemical, small-molecule microarray, 635/667 nm fluorescence, primary screen (AID 1121).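 Further: score merges feature fluorescence read at 667 nm with its signal to noise.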 To be noted: higher = more signal.
For test [4], the target named is Carbonic anhydrase 2 (Homo sapiens) (UniProt P00918). The test is described as follows: compounds binding carbonic anhydrase 2 – biochemical, small-molecule microarray, Alexa647-labelled CAII, profiling panel (AID 1122). The conditions noted are these: CAII-A647 binding fluorescence, higher = more signal.
The nature of test [5]: COS7 lysate on small-molecule microarray, probe aHis, 635 nm (AID 1123).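 Further: z-score combines 667nm fluorescence intensity with signal-to-noise per printed compound spot.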 To be noted: COS7 cell lysate, fluorescence, higher = more signal.
The nature of test [6]: probe aLAP1 signal on lysate-treated microarray – cell lysate, small-molecule microarray, COS7 lysate, primary screen (AID 1124).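 Further: lysate comes from COS7 cells expressing LAP1 and is applied at 0.3 µg/mL; score merges spot fluorescence near 667 nm with signal-to-noise over triplicate slides.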 To be noted: probe aLAP1, fluorescence, higher = more signal.
The test system of a further test is Sam68 (KHDRBS1). The test is described as follows: compounds binding KHDRBS1 protein – biochemical, small-molecule microarray, 635 nm fluorescence, primary screen (AID 1125).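 Further: score merges 667 nm channel intensity with signal to noise over triplicate slides.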 To be noted: higher = more signal.
In test [7] the test system is Chordin-like protein 2 (CHRDL2). The test is described as follows: compounds binding chordin-like 2 – biochemical, small-molecule microarray, 635 nm fluorescence, primary screen (AID 1126).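 Further: printed compound slides probed with Chrdl2 protein at 4 µg/mL for 1 h at 4 C; score merges 667 nm emission intensity with signal to noise over three replicate slides.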 To be noted: fluorescence 635 nm, higher = more signal.
The target of test [8] is Concanavalin-A (Canavalia ensiformis) (UniProt P02866). The experiment in a line: compounds binding concanavalin A lectin – biochemical, small-molecule microarray, Alexa647 label, 635 nm, artefact control for SMM control protein annotation, primary screen (AID 1127).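 Further: z combines 667 nm emission intensity with signal-to-noise across three replicate slides.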 To be noted: ConA-A647 binding fluorescence, higher = more signal.
Chain of Concanavalin-A (Canavalia ensiformis) (P02866 whole entry, looked up): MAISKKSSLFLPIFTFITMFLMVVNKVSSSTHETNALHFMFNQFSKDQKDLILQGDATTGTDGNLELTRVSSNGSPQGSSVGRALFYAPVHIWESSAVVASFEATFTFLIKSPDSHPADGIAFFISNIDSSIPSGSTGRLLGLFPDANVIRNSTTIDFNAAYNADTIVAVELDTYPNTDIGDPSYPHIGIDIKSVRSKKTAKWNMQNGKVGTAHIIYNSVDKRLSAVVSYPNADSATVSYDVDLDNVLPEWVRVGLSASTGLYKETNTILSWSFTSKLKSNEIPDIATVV
A short description of test [9]: compounds binding Alexa647 anti-His antibody – biochemical, small-molecule microarray, 635 nm fluorescence, artefact control for SMM control protein annotation, primary screen (AID 1128).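 Further: score merges feature fluorescence with signal-to-noise for each printed compound spot.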 The conditions noted are these: higher = more signal.
In test [10] the test system is Human papillomavirus type 1a E7 protein (residues 1-88). The test is described as follows: HPV1a E7 small-molecule binders, primary screen, biochemical, small-molecule microarray, residues 1-88, 635 nm (AID 1129). The conditions noted are these: small-molecule microarray binding, fluorescence 635 nm; higher = more signal.
In test [11] the target is Focal adhesion kinase 1 (Homo sapiens) (UniProt Q05397). The experiment in a line: PTK2 protein binding on printed compound slides – biochemical, small-molecule microarray, 635/667 nm fluorescence, BSA, DTT, primary screen (AID 1130).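 Further: composite of spot emission at 667 nm and signal to noise over triplicate slides.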 The conditions noted are these: 635 nm fluorescence, higher = more signal.
Chain of Focal adhesion kinase 1 (Homo sapiens) (Q05397 whole entry, looked up): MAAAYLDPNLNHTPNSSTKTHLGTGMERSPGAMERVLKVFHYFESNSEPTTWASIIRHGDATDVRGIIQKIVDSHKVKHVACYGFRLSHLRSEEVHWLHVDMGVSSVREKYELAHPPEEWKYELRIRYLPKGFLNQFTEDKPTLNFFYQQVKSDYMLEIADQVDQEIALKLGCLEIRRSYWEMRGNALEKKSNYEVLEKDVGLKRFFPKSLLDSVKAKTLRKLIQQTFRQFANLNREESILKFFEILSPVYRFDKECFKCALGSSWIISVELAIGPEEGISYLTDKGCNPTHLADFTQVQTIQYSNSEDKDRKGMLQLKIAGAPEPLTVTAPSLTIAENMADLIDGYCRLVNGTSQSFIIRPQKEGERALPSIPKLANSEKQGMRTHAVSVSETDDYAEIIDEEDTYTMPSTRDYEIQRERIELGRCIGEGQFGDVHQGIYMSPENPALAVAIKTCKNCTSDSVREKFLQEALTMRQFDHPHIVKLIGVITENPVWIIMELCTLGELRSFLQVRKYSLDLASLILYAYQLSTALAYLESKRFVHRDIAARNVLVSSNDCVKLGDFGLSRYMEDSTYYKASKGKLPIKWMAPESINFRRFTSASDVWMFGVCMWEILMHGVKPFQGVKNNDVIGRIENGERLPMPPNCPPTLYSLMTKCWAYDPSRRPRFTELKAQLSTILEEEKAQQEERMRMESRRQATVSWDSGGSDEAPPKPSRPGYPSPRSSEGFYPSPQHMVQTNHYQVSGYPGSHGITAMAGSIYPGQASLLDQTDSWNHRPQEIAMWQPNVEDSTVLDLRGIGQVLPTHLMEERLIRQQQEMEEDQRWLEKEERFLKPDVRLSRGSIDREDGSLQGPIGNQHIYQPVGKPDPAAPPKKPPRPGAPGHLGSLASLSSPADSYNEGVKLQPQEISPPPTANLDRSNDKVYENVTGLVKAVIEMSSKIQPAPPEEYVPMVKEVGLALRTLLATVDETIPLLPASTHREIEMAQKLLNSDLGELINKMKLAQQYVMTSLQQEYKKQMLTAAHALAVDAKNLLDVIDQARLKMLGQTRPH
Test [12] has as its system Fibrinogen (Alexa647-labelled). The experiment in a line: Alexa647-fibrinogen binding to printed small molecules – biochemical, small-molecule microarray, 635/667 nm fluorescence, artefact control for SMM control-protein annotation, profiling panel (AID 1131).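 Further: z-score merges 667 nm fluorescence with per-spot signal-to-noise over triplicate slides.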 To be noted: fibrinogen-A647 binding fluorescence, higher = more signal.
Test [13] has as its target Follistatin (Homo sapiens) (UniProt P19883). The experiment in a line: FST protein binding to printed compounds – biochemical, small-molecule microarray, 635/667 nm fluorescence, primary screen (AID 1132). The conditions noted are these: 635 nm fluorescence, higher = more signal.
The target in test [14] is Fibroblast growth factor 2 (Homo sapiens) (UniProt P09038). The experiment in a line: basic fibroblast growth factor binding to printed compounds – biochemical, small-molecule microarray, 635/667 nm fluorescence, primary screen (AID 1133). To be noted: FGF2, fluorescence 635/667, higher = more signal.
Chain of Fibroblast growth factor 2 (Homo sapiens) (P09038 whole entry, looked up): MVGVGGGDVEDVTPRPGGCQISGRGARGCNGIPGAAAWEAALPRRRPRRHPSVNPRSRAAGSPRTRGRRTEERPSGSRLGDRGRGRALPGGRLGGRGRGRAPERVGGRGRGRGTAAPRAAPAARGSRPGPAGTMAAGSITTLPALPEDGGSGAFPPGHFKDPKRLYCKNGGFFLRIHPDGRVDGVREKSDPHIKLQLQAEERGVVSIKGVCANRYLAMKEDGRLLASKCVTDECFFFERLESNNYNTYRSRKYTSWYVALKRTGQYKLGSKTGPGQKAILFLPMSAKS
Test [15] in a line: JC-1 mitochondrial potential readout, lung cancer cells – cell-based, A549, JC-1 fluorescence, basal, 24 h, 100 nL, profiling panel (AID 1138).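 Further: A549 lung adenocarcinoma cells under basal conditions with no added stimulus; test concentration not given here.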 The conditions noted are these: higher = more signal.
The test system of another test is Lefty1. The experiment in a line: Lefty1 protein binding to printed compounds – biochemical, small-molecule microarray, 635/667 nm fluorescence, primary screen (AID 1139). To be noted: fluorescence 635/667, higher = more signal.
Test [16] deals with wheat germ agglutinin (Triticum aestivum), Alexa647-labelled. The test is described as follows: Alexa647-WGA lectin binding to printed small molecules – biochemical, small-molecule microarray, 635/667 nm fluorescence, artefact control for SMM control-protein annotation, profiling panel (AID 1140).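 Further: score merges 667 nm feature emission with signal to noise over triplicate slides.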 To be noted: WGA-A647 binding, 635 nm fluorescence, higher = more signal.
Test [17] deals with Luciferin 4-monooxygenase (Photinus pyralis) (UniProt P08659). The experiment in a line: inhibition of purified Photinus pyralis luciferase – biochemical, luminescence, purified enzyme, 2006 set, primary screen (AID 1141).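 Further: cell-free assay with purified firefly luciferase at 100 ng per well in PBS; test concentration not given here.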 To be noted: purified firefly luciferase, SteadyGlo luminescence, 30 min; higher = more signal, called active from +8 up or from −8 down.
Chain of Luciferin 4-monooxygenase (Photinus pyralis) (P08659 whole entry, looked up): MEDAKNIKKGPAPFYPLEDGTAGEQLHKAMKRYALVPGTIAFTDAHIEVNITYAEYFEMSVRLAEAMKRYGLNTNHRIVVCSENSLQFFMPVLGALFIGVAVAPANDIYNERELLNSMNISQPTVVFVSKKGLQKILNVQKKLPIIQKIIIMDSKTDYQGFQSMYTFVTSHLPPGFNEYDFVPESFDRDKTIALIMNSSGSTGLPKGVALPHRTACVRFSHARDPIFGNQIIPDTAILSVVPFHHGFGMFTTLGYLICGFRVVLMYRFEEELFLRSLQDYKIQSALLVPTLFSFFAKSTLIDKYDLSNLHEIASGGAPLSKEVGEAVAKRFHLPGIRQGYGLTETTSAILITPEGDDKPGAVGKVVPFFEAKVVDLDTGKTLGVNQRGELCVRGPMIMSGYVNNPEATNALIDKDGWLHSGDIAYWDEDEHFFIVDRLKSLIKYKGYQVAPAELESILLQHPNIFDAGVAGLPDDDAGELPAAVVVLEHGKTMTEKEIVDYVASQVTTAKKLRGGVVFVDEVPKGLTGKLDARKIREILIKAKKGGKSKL

Molecules are shown by their SMILES. Calls of active or inactive are those of the source.

Chain of Follistatin (Homo sapiens) (P19883 whole entry, looked up): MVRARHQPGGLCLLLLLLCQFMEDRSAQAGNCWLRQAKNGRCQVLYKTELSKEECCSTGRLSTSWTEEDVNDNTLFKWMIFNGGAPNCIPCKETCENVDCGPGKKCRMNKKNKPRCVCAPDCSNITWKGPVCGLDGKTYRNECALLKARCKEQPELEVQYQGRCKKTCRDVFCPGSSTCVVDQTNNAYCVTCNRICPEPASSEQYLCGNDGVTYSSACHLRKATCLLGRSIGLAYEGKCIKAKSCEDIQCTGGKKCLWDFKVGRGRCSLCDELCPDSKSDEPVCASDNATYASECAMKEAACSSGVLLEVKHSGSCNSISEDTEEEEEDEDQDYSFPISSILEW

`CC(C)C(=C=CC[C@H](O)c1ccc(OCCO)cc1)CCO`: the composite z-score with Albumin (Bos taurus) was 0.467; in [2], -0.116; in test [3], -0.174; in [4], 0.228; in [5] it was 1.83; in test [6], 0.182. Further, the composite z-score worked out at 1.28 in the test on Sam68 (KHDRBS1); 0.489 in [7]; 0.549 in test [8]; 1.07 in [9]; 1.2 in test [10]; 0.178 in test [11]. The composite z-score came to 0.53 in [12]; 1.38 in [13]; 1.05 in test [14]; 1.07 with Lefty1; 0.295 in [16]. The composite Z-score in [1] is -0.435 (inactive). The z-score is 0.41 in test [15] and -0.961 (inactive) in [17].
As to `COC(=O)[C@@]1(Cc2ccc(F)cc2)[C@H]2c3cc(C(=O)N(C)C)n(Cc4ccccc4)c3C[C@H]2CN1C(=O)c1ccccc1`, the composite z-score with Albumin (Bos taurus) was found to be 0.816; in test [2], 0.215; in test [3] it was 0.0431; in test [4] it was 0.183; in test [5], 2.05; in test [6], 0.495. Moreover, the composite z-score with Sam68 (KHDRBS1) was 0.78; in test [7], -0.643; in test [8] it was 1.04; in test [9], 1.38; in test [10], 0.789; in test [11], -0.109. The composite z-score was 0.91 in test [12]; 0.787 in test [13]; -0.525 in [14]; 0.0954 in the test on Lefty1; 1.16 in [16]. Besides, the composite Z-score in test [1] is 0.0843 (inactive). For the same compound, the z-score is 0.906 in test [15] and 2.14 (inactive) in [17].
As for `CCC[C@@H]1C[C@@]1(CCC)[C@@H](NS(=O)(=O)c1cccc2cccnc12)c1ccc(Cl)cc1`, the composite z-score was 0.659 in the test with Albumin (Bos taurus); 0.0496 in test [2]; -0.106 in test [3]; 0.457 in [4]; 1.81 in test [5]; -0.119 in test [6]. The composite z-score with Sam68 (KHDRBS1) was 0.403; in test [7] it was -0.955; in test [8] it was 0.492; in test [9] it was 0.265; in test [10], 1.06; in test [11], 0.249. In addition, the composite z-score in test [12] is 0.285; in test [13], 0.0155; in [14], -1.68; in the test on Lefty1, -0.605; in test [16], 0.701. Also, the composite Z-score in [1] is -0.421 (inactive). The z-score in [15] is 2.3; in test [17] it was 0.19 (inactive).
On to `O=C(NCCN1CCOCC1)[C@@H]1c2ccccc2C(=O)N(C2CCCCC2)[C@H]1c1ccc(CO)cc1`, for which the composite z-score in the test with Albumin (Bos taurus) was 0.349; in test [2], -0.154; in [3], -0.147; in [4], 0.625; in test [5] it was 1.29; in test [6], -0.0871. Further, the composite z-score in the test on Sam68 (KHDRBS1) is 0.68; in [7], -1.08; in test [8], 0.31; in test [9] it was 0.166; in [10], 0.0657; in test [11], -0.0962. The composite z-score was 0.74 in test [12]; 0.0603 in [13]; -0.59 in test [14]; -0.0981 in the test on Lefty1; -0.403 in test [16]. Further, the composite Z-score in test [1] was -0.118 (inactive). For the same compound, the z-score in test [15] was 2.27; in [17] it was -0.293 (inactive).
